Laboratory results from a collection of fitness landscapes (doi:10.1016/j.celrep.2020.107928).
The full ranking holds about 81,000 sequences; the median of “one-hybrid fitness for binding parS DNA” is about -0.17, and the highest 2% start at about 0.51. Only a selection was taken, and the highest values are over-represented in it overall.

B1: Caulobacter ParB omega fusion; a variant is named by its letters at X, in order, B8GW30 (parent)
chain: MESVVVGEPGMSEGRRGLGRGLSALLGEVDAAPAQAPGEQLGGSREAPIEILQRNPDQPRRTFREEDLEDLSNSIREKGVLQPILVRPSPDTAGEYQIVAGERAWRAAQRAGLKTVPIMVRELDDLAVLEIGIIENVQRADLNVLEEALSYKVLMEKFERTQENIAQTIGKSXSHVANXMRLLXLPDEVQSYLVSGELTAXHARAIAAAADPVALAKQIIEGGLSVRETEALARKAPNLSAGKSKGGRPPRVKDTDTQALESDLSSVLGLDVSIDHRGSTGTLTITYATLEQLDDLCNRLTRGI

Variants of: B1
Assay: one-hybrid fitness for binding parS DNA (scaled: cognate 1, non-cognate 0); higher = stronger binding
Conditions: with parS DNA site
How it was run: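 The reporter was HIS3, with the binding site 19 bp from the promoter, in E. coli USO used for bacterial one-hybrid selection of Caulobacter ParB libraries with four specificity codons randomised. Growth was on M9 lacking histidine, with 0.1 mM IPTG and 5 mM 3-AT, for 48 hours at 37°C. Illumina sequencing covered plasmids before and after selection; three replicate libraries were pooled and variants with under 10 reads dropped. A fitness score is the log change in variant-to-wild-type read ratio, rescaled to the cognate and non-cognate references.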

Row | Variant | one-hybrid fitness for binding parS DNA
1 | DLNV | ≤ 0.2
2 | GSGS | ≤ 0.2
3 | YIFC | ≤ 0.2
4 | INTG | ≤ 0.2
5 | RVES | 0.948
6 | RVEI | ≤ 0.2
7 | RVEP | ≤ 0.2
8 | RVEM | 0.231
9 | RVET | 0.691
10 | RVEH | ≤ 0.2
11 | RVEN | 0.294
12 | RVEK | ≤ 0.2
13 | RVEF | ≤ 0.2
14 | RVEC | 0.805
15 | RVED | ≤ 0.2
16 | RVEG | 0.813
17 | HNSL | ≤ 0.2
18 | FLAG | ≤ 0.2
19 | RRQE | ≤ 0.2
20 | SFER | ≤ 0.2
21 | HAWC | ≤ 0.2
22 | PTHS | ≤ 0.2
23 | NYFA | ≤ 0.2
24 | RYFA | 0.573

Row | Variant | one-hybrid fitness for binding parS DNA
25 | PYFA | ≤ 0.2
26 | RYAA | 0.559
27 | NNWM | ≤ 0.2
28 | DTAQ | ≤ 0.2
29 | AYES | ≤ 0.2
30 | PDYS | ≤ 0.2
31 | LGYC | ≤ 0.2
32 | PVSM | ≤ 0.2
33 | RIVA | 0.585
34 | RIKA | 0.745
35 | NIVA | ≤ 0.2
36 | YQPY | ≤ 0.2
37 | GEYG | ≤ 0.2
38 | TWSS | ≤ 0.2
39 | LCRP | ≤ 0.2
40 | RKNR | ≤ 0.2
41 | RKDH | 0.231
42 | RKDN | 0.329
43 | RKNQ | ≤ 0.2
44 | RKDG | 0.939
45 | RKNG | 0.907
46 | TSWS | ≤ 0.2
47 | KARL | ≤ 0.2
48 | PVGS | ≤ 0.2

Row | Variant | one-hybrid fitness for binding parS DNA
49 | QVWC | ≤ 0.2
50 | RHAM | 0.28
51 | RHFN | 0.319
52 | RHFT | 0.707
53 | RHFP | ≤ 0.2
54 | RHAT | 0.865
55 | RHAY | 0.403
56 | HWFS | ≤ 0.2
57 | RPMV | ≤ 0.2
58 | ETTA | ≤ 0.2
59 | SPEG | ≤ 0.2
60 | RSSC | 0.966
61 | RCSC | 0.961
62 | RPSC | ≤ 0.2
63 | RESC | 0.215
64 | RSSH | ≤ 0.2
65 | RSSN | 0.436
66 | TKKI | ≤ 0.2
67 | QGCC | ≤ 0.2
68 | LEMT | ≤ 0.2
69 | CTGE | ≤ 0.2
70 | VMPA | ≤ 0.2
71 | NSSL | ≤ 0.2
72 | RLIT | 0.795

Row | Variant | one-hybrid fitness for binding parS DNA
73 | RLPK | ≤ 0.2
74 | RLID | ≤ 0.2
75 | RLIH | 0.21
76 | RLPT | 0.58
77 | RLPQ | ≤ 0.2
78 | TGTF | ≤ 0.2
79 | DRTR | ≤ 0.2
80 | QHDH | ≤ 0.2
81 | KIRG | ≤ 0.2
82 | MVRP | ≤ 0.2
83 | RAAF | 0.242
84 | RAFT | 0.847
85 | RAFH | 0.204
86 | RAAT | 0.909
87 | RAAK | ≤ 0.2
88 | RAFD | ≤ 0.2
89 | CANR | ≤ 0.2
90 | WEPV | ≤ 0.2
91 | HEHL | ≤ 0.2
92 | CTTW | ≤ 0.2
93 | FEAS | ≤ 0.2
94 | RTFA | 0.592
95 | DTFA | ≤ 0.2
96 | RTAA | 0.579

Row | Variant | one-hybrid fitness for binding parS DNA
97 | DTAA | ≤ 0.2
98 | QTHE | ≤ 0.2
99 | PSQT | ≤ 0.2
100 | QCPA | ≤ 0.2
101 | YTPS | ≤ 0.2
102 | DLAA | ≤ 0.2
103 | RLFA | 0.606
104 | DLFA | ≤ 0.2
105 | RLAA | 0.582
106 | KLFA | ≤ 0.2
107 | NLAA | ≤ 0.2
108 | IAKG | ≤ 0.2
109 | FVAR | ≤ 0.2
110 | RFPG | 0.502
111 | RFWN | ≤ 0.2
112 | NFIG | ≤ 0.2
113 | RFIG | 0.685
114 | RFWP | ≤ 0.2
115 | RFPC | 0.424
116 | RFIS | 0.777
117 | RFWS | 0.836
118 | RFID | ≤ 0.2
119 | RFIP | ≤ 0.2
120 | RFIC | 0.657

Row | Variant | one-hybrid fitness for binding parS DNA
121 | RFIH | ≤ 0.2
122 | EHMG | ≤ 0.2
123 | LHVL | ≤ 0.2
124 | AIIN | ≤ 0.2
125 | FIYG | ≤ 0.2
126 | PRHT | ≤ 0.2
127 | KCHS | ≤ 0.2
128 | KAGT | ≤ 0.2
129 | QCPW | ≤ 0.2
130 | RFPD | ≤ 0.2
131 | RFYS | 1.01
132 | RFPS | 0.551
133 | RFPH | ≤ 0.2
134 | RFYP | ≤ 0.2
135 | RFRD | ≤ 0.2
136 | RFYD | ≤ 0.2
137 | RFRN | 0.429
138 | RFLS | 0.997
139 | RFLN | 0.415
140 | RFRS | 0.954
141 | RFLD | ≤ 0.2
142 | PVIC | ≤ 0.2
143 | MHEG | ≤ 0.2
144 | VPDG | ≤ 0.2

Row | Variant | one-hybrid fitness for binding parS DNA
145 | LNYC | ≤ 0.2
146 | HRFQ | ≤ 0.2
147 | VPPW | ≤ 0.2
148 | RFCA | 0.518
149 | DFQA | ≤ 0.2
150 | NFRA | ≤ 0.2
151 | RFQA | 0.579
152 | SFRA | ≤ 0.2
153 | RFYA | 0.578
154 | RFIA | 0.373
155 | RFPA | ≤ 0.2
156 | RFRA | 0.602
157 | KFQA | ≤ 0.2
158 | ANER | ≤ 0.2
159 | NGTK | ≤ 0.2
160 | GATP | ≤ 0.2
161 | TTRY | ≤ 0.2
162 | HALT | ≤ 0.2
163 | WTPL | ≤ 0.2
164 | KHYV | ≤ 0.2
165 | QFRS | ≤ 0.2
166 | DFHT | ≤ 0.2
167 | RFGP | ≤ 0.2
168 | RFHD | ≤ 0.2

Row | Variant | one-hybrid fitness for binding parS DNA
169 | NFGT | ≤ 0.2
170 | NFWT | ≤ 0.2
171 | RFWT | 0.649
172 | RFGT | 0.775
173 | RFWD | ≤ 0.2
174 | RFDT | 0.693
175 | DFDT | ≤ 0.2
176 | RFHT | 0.853
177 | RFDR | ≤ 0.2
178 | FTEL | ≤ 0.2
179 | WFGR | ≤ 0.2
180 | AVPM | ≤ 0.2
181 | IHAA | ≤ 0.2
182 | GDDN | ≤ 0.2
183 | RFRH | 0.219
184 | RFCT | 0.725
185 | SFCT | ≤ 0.2
186 | RFIT | 0.508
187 | RFCR | ≤ 0.2
188 | RFST | 0.841
189 | RFYT | 0.801
190 | RFSN | 0.377
191 | RFRT | 0.9
192 | RFPT | 0.376

Row | Variant | one-hybrid fitness for binding parS DNA
193 | NFRT | ≤ 0.2
194 | NFST | ≤ 0.2
195 | SRLA | ≤ 0.2
196 | RPYM | ≤ 0.2
197 | QLWS | ≤ 0.2
198 | QWRP | ≤ 0.2
199 | YTDG | ≤ 0.2
200 | VYTC | ≤ 0.2
201 | AQSP | ≤ 0.2
202 | FRLV | ≤ 0.2
203 | MRTY | ≤ 0.2
204 | DFLT | ≤ 0.2
205 | RFNP | ≤ 0.2
206 | RFNT | 0.862
207 | RFQT | 0.8
208 | RFLT | 0.75
209 | RFNN | 0.411
210 | RFQD | ≤ 0.2
211 | RFLP | ≤ 0.2
212 | RFQP | ≤ 0.2
213 | WYGN | ≤ 0.2
214 | YMRM | ≤ 0.2
215 | YQRV | ≤ 0.2
216 | AIED | ≤ 0.2

Row | Variant | one-hybrid fitness for binding parS DNA
217 | TPRA | ≤ 0.2
218 | QTSF | ≤ 0.2
219 | AAYQ | ≤ 0.2
220 | WMAR | ≤ 0.2
221 | RCLY | 0.49
222 | RVRY | 0.583
223 | RVLY | 0.508
224 | RVDY | 0.427
225 | RVKY | 0.664
226 | RVYY | 0.495
227 | RVVY | 0.413
228 | TIST | ≤ 0.2
229 | CHTY | ≤ 0.2
230 | TCYR | ≤ 0.2
231 | QKCY | ≤ 0.2
232 | TNVQ | ≤ 0.2
233 | CETD | ≤ 0.2
234 | ADRH | ≤ 0.2
235 | QVQF | ≤ 0.2
236 | RRRH | 0.592
237 | RRIS | 0.753
238 | RRDH | ≤ 0.2
239 | RRIH | ≤ 0.2
240 | RRWP | ≤ 0.2

Row | Variant | one-hybrid fitness for binding parS DNA
241 | RRYD | ≤ 0.2
242 | RRWD | ≤ 0.2
243 | RRIN | 0.304
244 | RRWS | 0.772
245 | RRYP | ≤ 0.2
246 | RRYH | ≤ 0.2
247 | RRYS | 0.68
248 | VFKT | ≤ 0.2
249 | HRKK | ≤ 0.2
250 | QLWG | ≤ 0.2
251 | RFHY | 0.462
252 | RRLD | ≤ 0.2
253 | RRLS | 0.701
254 | RRPS | 0.757
255 | RRRS | 0.67
256 | RRPN | 0.246
257 | RRRD | ≤ 0.2
258 | RRPD | ≤ 0.2
259 | RRRP | 0.203
260 | RRLN | 0.396
261 | MLQR | ≤ 0.2
262 | HTWN | ≤ 0.2
263 | YCLV | ≤ 0.2
264 | VKKI | ≤ 0.2

Row | Variant | one-hybrid fitness for binding parS DNA
265 | VDFT | ≤ 0.2
266 | LALR | ≤ 0.2
267 | QPAK | ≤ 0.2
268 | VVMR | ≤ 0.2
269 | VDRK | ≤ 0.2
270 | NEFY | ≤ 0.2
271 | RKYH | ≤ 0.2
272 | RKLP | ≤ 0.2
273 | RKIP | ≤ 0.2
274 | RKYP | ≤ 0.2
275 | RKLS | 0.876
276 | RKYS | 0.857
277 | RKIS | 0.958
278 | RKLD | ≤ 0.2
279 | RKPN | ≤ 0.2
280 | RKPS | 0.682
281 | RKPH | ≤ 0.2
282 | RKID | ≤ 0.2
283 | AWGT | ≤ 0.2
284 | HHGR | ≤ 0.2
285 | DVDS | ≤ 0.2
286 | SCTT | ≤ 0.2
287 | KNMC | ≤ 0.2
288 | RKRS | 0.747

Row | Variant | one-hybrid fitness for binding parS DNA
289 | RKWS | 0.955
290 | RKRH | ≤ 0.2
291 | RKWN | 0.364
292 | RKRN | 0.347
293 | RKWD | ≤ 0.2
294 | IFGG | ≤ 0.2
295 | PIND | ≤ 0.2
296 | RMLF | 0.238
297 | RSLG | 0.987
298 | RLLR | ≤ 0.2
299 | RMLG | 1.01
300 | RLLG | 1.02
301 | RPLG | ≤ 0.2
302 | RDLG | ≤ 0.2
303 | RMLM | 0.363
304 | RELG | 0.217
305 | RSLF | 0.228
306 | RLLM | 0.372
307 | RCLG | 1.01
